High-throughput results: PubChem BioAssay, NMMLSC
An excerpt weighted towards active compounds, which were near 2.9% of everything screened.
GRK2 aptamer HTS = inhibitors of human GRK2 displacing RNA aptamer; P25098; bead flow cytometry, FAM-aptamer displacement from GRK2; inhibition of aptamer binding, % at 10 µM; hit rate 0.59% among 330,000; AID 488847;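 active = inhibition of aptamer binding above 40%, roughly 3 SD of noise, on plates passing a quality check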;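 note: median bead fluorescence of bound FAM aptamer so fluorescent compounds give negative values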
Beta2AR agonist = activates human beta-2 adrenergic receptor causing internalization. AID 504454. hit rate 0.43% among 340,000. response, % (test concentration not listed). Am2.2-beta2AR cells, FAP receptor internalization, flow cytometry;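 active = response above a set limit, near 3 SD of response in nonfluorescent compounds, cut at about 42% in these data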
Target sequence (P07550 whole entry, looked up): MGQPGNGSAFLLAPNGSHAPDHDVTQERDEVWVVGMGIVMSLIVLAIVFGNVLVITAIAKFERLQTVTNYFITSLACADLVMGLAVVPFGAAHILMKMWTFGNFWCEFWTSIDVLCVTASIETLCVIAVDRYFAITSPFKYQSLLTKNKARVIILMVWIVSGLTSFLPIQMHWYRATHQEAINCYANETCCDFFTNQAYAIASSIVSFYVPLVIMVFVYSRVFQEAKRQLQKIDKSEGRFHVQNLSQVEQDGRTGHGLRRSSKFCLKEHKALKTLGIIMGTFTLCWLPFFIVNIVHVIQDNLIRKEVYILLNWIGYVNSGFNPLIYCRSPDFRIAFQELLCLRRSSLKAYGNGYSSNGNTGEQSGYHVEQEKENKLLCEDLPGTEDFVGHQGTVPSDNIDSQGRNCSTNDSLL
MEKK2 WT-MEK5 = raises or lowers MEK5 binding to wildtype human MEKK2 PB1 domain; AID 1531; binding response (% of control), % at 10 µM; hit rate 1.1% among 290,000; bead flow cytometry, Alexa488-MEK5 binding to MEKK2 WT; actives lie on both sides; in the data active = binding response below about 67% or above about 130%
MEKK2 mut-MEK5 = signal of MEK5 binding to mutant human MEKK2 PB1 domain | bead flow cytometry, Alexa488-MEK5 binding to MEKK2 mutant | percent response, % at 10 µM | hit rate 0.35% among 290,000 | AID 1530; in the data active = percent response above about 24%, passing the limit was not always enough
MEKK3 PB1 HTS = raises or lowers MEK5 binding to the human MEKK3 PB1 domain; AID 1529; Q99759; binding response (% of control), % at 10 µM; bead-based flow cytometry, Alexa488-MEK5 binding to MEKK3; actives lie on both sides; 0 = blocked by unlabeled MEK5, 100 = vehicle; hit rate 1.4% among 290,000;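 active = binding response more than 3 SD above or below the average of its plate-row segment, actives on both sides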;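 note: Alexa488 bead fluorescence after subtracting the streptavidin-only scavenger bead signal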
GRK2 inh confirm = human GRK2 inhibition confirmation, cherry pick 1. shares compounds with GRK2 aptamer HTS. bead-bound GRK2, FAM-aptamer displacement, flow cytometry. aptamer displacement, % at 10 µM. hit rate 4% among 2,000. AID 504451;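 active = aptamer displacement above 40%, near three times the noise of non-fluorescent compounds, on plates passing quality checks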;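 note: negative values mostly reflect intrinsic compound fluorescence rather than true enhancement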
Aptamer quench SP = aptamer fluorescence quenching in GRK2 counter-screen; shares compounds with GRK2 aptamer HTS; Carboxyfluorescein RNA aptamer on beads, flow cytometry quenching; stronger effect = lower value; fluorescence response (% of DMSO), % at 10 µM; 2,000 tested, under 10 active; AID 504580;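 active = compounds that quench the bead-bound fluorescent RNA probe, cutting fluorescence to under half of the solvent control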;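 note: counterscreen run without GRK2 so only probe quenching by compound is measured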
GRK2 CP2 = human GRK2 inhibition confirmation, cherry pick 2; AID 504782; bead-bound GRK2, FAM-aptamer displacement, flow cytometry; 360 tested, under 10 active; shares compounds with GRK2 aptamer HTS; inhibition of aptamer binding, % at 10 µM;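 active = inhibition of aptamer binding above 40%, about triple the noise seen with nonglowing compounds, on plates passing quality control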;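 note: negative values mostly come from compounds that fluoresce themselves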
FAM quench SP = quenches fluorescent RNA aptamer, GRK2 hit artifact | shares compounds with GRK2 aptamer HTS | carboxyfluorescein RNA aptamer beads, flow cytometry quenching; stronger effect = lower value | fluorescence response vs DMSO, % at 10 µM | 360 tested, under 10 active;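 active = response vs DMSO under 50%, meaning signal dropped by over half, treated as fluorescence quencher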;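 note: labelled aptamer on streptavidin beads without GRK2 as a quench counter-screen; 100% = bead fluorescence of DMSO wells and lower means quenching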
* marks the source's active call; other numbers are inactive results; . = not tested or not shown.

SMILES	GRK2 aptamer HTS	Beta2AR agonist	MEKK2 WT-MEK5	MEKK2 mut-MEK5	MEKK3 PB1 HTS	GRK2 inh confirm	Aptamer quench SP	others
Cc1nnc(-c2ccc(N3CCOCC3)c([N+](=O)[O-])c2)o1	0	-7	.	.	.	.	.
COc1ccc(S(=O)(=O)N2CCCCC2)cc1NC(=O)c1ccc(N2CCCC2=O)cc1	79*	2	.	.	.	1	101
CN(CC(=O)Nc1ccccc1Cl)CC(=O)c1c(N)n(Cc2ccccc2)c(=O)n(C)c1=O	3	0	.	.	.	.	.
CC(=O)[C@@H]1[C@@H]2C(=O)N(c3ccccc3F)C(=O)[C@@H]2[C@H]2c3ccccc3C=NN12	1	-3	92	-10	93	.	.
CCN1C(=O)[C@@H]2[C@H](C1=O)[C@@H]1C(=O)Nc3ccccc3C(=O)N1[C@@H]2c1cccc(Cl)c1	1	-8	112	4	108	.	.
CCOCCCNC(=O)C(NC(=O)C1CCC(=O)N1)c1ccc(C)cc1 (configuration not stated)	45*	4	110	10	109	3	95
CCOC(=O)c1oc2c(C)c(O)ccc2c(=O)c1-c1nncn1-c1ccccc1	75*	8	96	-2	96	-2	102
Cc1ccc2c(c1)c1c3n2CCCNC3CCC1 (configuration not stated)	0	10	102	-7	87	.	.
CCCn1nc(C(=O)NNC(=O)c2cccc(C)c2)c2ccccc2c1=O	0	-2	.	.	.	.	.
O=[N+]([O-])c1cc(C(F)(F)F)ccc1Sc1ccc2ccccc2n1	39	3	94	-1	91	-1	84
Cn1c(=O)[nH]c(=O)c2c1nc(SCC(=O)O)n2CCOc1ccccc1	0	-10	105	5	105	1	96
O=C(NCc1nc2ccccc2[nH]1)C1=C[C@H](c2ccc(C(F)(F)F)cc2)C[C@H](OCCCCO)O1	0	0	99	0	101	.	.
CN(C(=O)Cc1c(C(=O)O)n(C)c2ccccc12)c1ccc(Cl)cc1	9	0	105	4	102	0	98
C[C@@H]1CN([C@H](C)CO)C(=O)c2cccc(NC(=O)Nc3ccc(F)cc3)c2O[C@H]1CN(C)C(=O)Nc1ccc(C(F)(F)F)cc1	7	3	.	.	.	.	.
CCCOC(=O)c1cc(-c2ccc(/C=C3/C(=O)N(C)C(=O)C(C#N)=C3C)o2)ccc1Cl	52*	11	.	.	.	0	96
Cn1c(SCC(=O)Nc2ccc(NC(=O)c3ccccc3)cc2)nnc1-c1ccncc1	62*	-4	111	10	106	-2	99
O=C(NCc1ccco1)c1nn2c(C(F)(F)F)cc(-c3cccs3)nc2c1Br	19	4	108	15	106	.	.
CCC1CCCCN1CCCNC(=O)C1CCN(S(=O)(=O)N2CCCCC2)CC1 (configuration not stated)	15	-10	118	2	105	-41	112
COc1ccc(C(c2nnnn2C2CCCCC2)N2CCN(c3ccc(OC)cc3)CC2)cc1 (configuration not stated)	0	30	101	-3	101	.	.
Cc1ccc2nc(CSc3nnc(-c4ccco4)n3-c3ccccc3)cc(=O)n2c1	0	-13	101	4	101	.	.
COc1ccc(NC(=O)CSc2nc3c([nH]c4ccccc43)c(=O)n2C)c(OC)c1	97*	0	99	-1	94	.	.	GRK2 CP2=0;FAM quench SP=96
COc1ccc(C(=O)N/C(=C\c2ccccc2)C(=O)NCc2cccnc2)cc1	0	-4	94	-2	99	.	.
CC1CC(C)CN(C(=O)c2cn(C)c3ccc(S(=O)(=O)N(C)C)cc3c2=O)C1 (configuration not stated)	86*	2	100	-1	100	1	103
COc1ccc(NC(=O)c2ccccc2[N+](=O)[O-])cc1	51*	8	103	0	109	.	.	GRK2 CP2=10;FAM quench SP=98
